Source: PubChem BioAssay
Shown are actives, neighbours in structure and some others; about 2.1% of the full set was active somewhere.
HIF-2a block – blocks HIF-2a reporter activity; 786-0 RCC cells HIF-2a reporter, luciferase luminescence, overnight; inhibition, % at 18.8 µM; actives 0.72% (n = 360,000);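 active means inhibition of the luminescence signal of 40% or more relative to plate controls, in a single-dose primary screen at 18.75 µM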
PAX8 inh HTS – lowers PAX8-driven luciferase in RMG-I cells. RMG-I TPO-luciferase reporter, SteadyGlo, 24 h. inhibition, % at 12.6 µM. AID 652154. actives 1.2% (n = 360,000);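 active means mean replicate inhibition at least 60% with every replicate also reaching 60%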;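 further: luciferase light reporting Pax8 driven TPO promoter activity; plate controls were median of neutral control wells for no effect and mitoxantrone controls for full effect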
KKLEB cytotox – reduces viability of KKLEB cystic fibrosis airway cells; KKLEB CF airway cells viability, ATPlite luminescence, overnight; active compounds read low; cells stimulated with P. aeruginosa culture filtrate; activity change (cytotoxicity), % at 5 µM; actives 0.36% (n = 360,000); AID 602141;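 active means corrected activity change at or below -50% at 5 µM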
EWS-Fli block – blocks EWS/Fli oncoprotein-driven transcription; actives 0.67% (n = 350,000); A673 NR0B1-luciferase reporter, viability-normalised; inhibition, % at 12.6 µM;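 active means mean inhibition of at least 50% after viability correction, with every replicate also passing that limit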;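 further: firefly luciferase signal divided by Alamar Blue viability fluorescence both relative to DMSO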
CF NFkB inh – cystic fibrosis NF-kB activation inhibition; actives 0.86% (n = 360,000); KKLEB NF-kB-GFP reporter, PAF-induced, GFP fluorescence overnight; inhibition, % at 5 µM;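 active means at least 50% inhibition at 5 µM, scaled per plate between neutral and stimulator controls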;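 further: PAF is a Pseudomonas aeruginosa culture filtrate used as stimulus; plate controls were PAF-stimulated DMSO wells for no effect and unstimulated DMSO wells for full effect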
* marks the source's active call; other numbers are inactive results; . = not tested or not shown.

SMILES	HIF-2a block	PAX8 inh HTS	KKLEB cytotox	EWS-Fli block	CF NFkB inh
COc1ccc(CN2C[C@H](C)[C@H](OC)CN(C)C(=O)c3cc(NC(=O)C4CC4)ccc3OC[C@@H]2C)cc1	.	.	.	1	.
CC(=O)Nc1cccc(-c2ccnc3c2CC(C(=O)NCCc2ccccc2)O3)c1 (stereo unspecified)	25	43	-16	55*	22
Cc1ccc(OCC(=O)Nc2ccc(Cl)cc2)c(-n2nc3ccccc3n2)c1	-3	.	-70*	.	70*
CCC(=O)N1C[C@H](C)[C@H](OC)CN(C)C(=O)c2cc(NC(=O)NC3CCCC3)ccc2OC[C@@H]1C	.	.	.	6	.
CC(NNC(=S)N1CCCCCC1)c1ccc2ccccc2n1 (stereo unspecified)	-184	81*	-17	3	10
COC(=O)c1ccc2nc(NC(=O)C(C)(C)C)sc2c1	39	13	-50*	54*	3
COc1cccc(/C=N/n2c(N)c(S(=O)(=O)c3cccs3)c3nc4ccccc4nc32)c1	6	-10	-4	.	-11
CCCCSc1ccc2nc(-c3ccc(C#N)cc3)cn2c1	-207	.	6	.	-4
Cc1cccc(S(=O)(=O)N2CC[C@@H]3[C@H](CO)Nc4ccc(C5=CCCCC5)cc4[C@@H]32)c1	.	83*	.	5	.
CCC1(OC(=O)CN(C)C)C(=O)OCc2c1cc1n(c2=O)Cc2cc3c(N)cccc3nc2-1 (stereo unspecified)	13	.	-56*	.	32
CCOC(=O)C1(Cc2ccc(OC)cc2)CCN(C(=O)CN2CCCCC2=O)CC1	-32	92*	-5	-15	-18
COC(=O)c1c(C)[nH]c(C(=O)/C=C/c2ccc(C)cc2)c1C	-60	10	6	91*	-6
COC(=O)c1ccccc1NC1=C/C(=N\S(=O)(=O)c2ccc(C(=O)O)cc2)c2ccccc2C1=O	-20	.	-62*	.	97*
O=C(C[C@H]1C=C[C@@H](NC(=O)CC2CC2)[C@@H](CO)O1)NCc1ccccc1	.	.	.	-5	.
Cc1noc(C)c1S(=O)(=O)Nc1ccc2c(c1)CC(=O)N([C@@H](C)CO)C[C@@H](C)[C@@H](CN(C)CC1CCCCC1)O2	.	-16	.	6	.
C[C@@H]1CCCCO[C@@H](CN(C)S(=O)(=O)c2ccc(F)cc2)[C@H](C)CN([C@@H](C)CO)C(=O)c2cc(NC(=O)Cc3ccccc3)ccc2O1	.	14	.	8	.
COC(=O)c1[nH]c2c(c1C)C(=O)CC(c1cccc(OC)c1)C2 (stereo unspecified)	25	82*	4	60*	20
COc1cc(OC)c(/C=C2\C(=O)Nc3ccccc32)c(OC)c1	.	7	.	56*	.
C[C@H](CO)N1C[C@H](C)[C@H](CN(C)Cc2ccc(C(F)(F)F)cc2)OCCCC[C@H](C)Oc2ccc(NC(=O)NC3CCCCC3)cc2C1=O	.	91*	.	-18	.
COc1ccccc1S(=O)(=O)c1ccccc1[N+](=O)[O-]	12	-13	-16	-1	8
O=C(C[C@H]1C[C@@H]2c3cc(NC(=O)NC4CCCCC4)ccc3O[C@@H]2[C@@H](CO)O1)NCC1CC1	.	-1	.	1	.
COc1ccc(NC(=O)N(C)C[C@@H]2OCCCC[C@@H](C)Oc3ccc(NS(=O)(=O)c4ccc(OC)cc4)cc3C(=O)N([C@@H](C)CO)C[C@@H]2C)cc1	.	12	.	.	.
COc1ccc(NC(=O)/C(Cl)=C(/Cl)S(=O)Cc2ccc(Cl)cc2)cn1 (stereo unspecified)	97*	88*	-88*	74*	87*
Cc1ccc(S(=O)(=O)Nc2ccc3c(c2)CC(=O)N([C@@H](C)CO)C[C@@H](C)[C@H](CN(C)S(=O)(=O)c2ccc(F)cc2)O3)cc1	.	3	.	-1	.
CO[C@@H]1CN(C)C(=O)c2cc(NC(=O)c3ccc4c(c3)OCO4)ccc2OC[C@@H](C)N(CCC(F)(F)F)C[C@@H]1C	.	12	.	9	.
CC=Cc1ccc2n(c1=O)C[C@H]1[C@H](CO)[C@@H](C(=O)NCc3ccccc3)N(CC)[C@@H]21 (mixture of isomers)	.	.	.	-4	.
O=C(Nc1ccc(Cl)c(Cl)c1)N[C@@H]1CC[C@H](CCn2cc(C3CCCCC3)nn2)O[C@H]1CO	.	113*	.	25	.
COc1ccc(-c2cc(C3CCN(c4ccc(C(C)=O)cc4[N+](=O)[O-])CC3)[nH]n2)cc1	5	85*	10	.	8
